Compound activity (PubChem)
A selection: hits, their analogues and other compounds. The true share with any hit is near 4.4%.
PfHsp90 yeast 2 – growth inhibition of yeast expressing Plasmodium Hsp90. inhibition, % at 9.4 µM. S. cerevisiae expressing PfHsp90, BacTiter-Glo ATP, 48 h; yeast lacking PDR1 and PDR3 efflux regulators. hit rate 0.32% among 310,000;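 active = every replicate shows inhibition above about 80%, whatever the replicate mean, limit read from the data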
tim23-1 inh – tim23-1 yeast growth inhibition | S. cerevisiae tim23-1 growth, BacTiter-Glo luminescence, 24 h | inhibition, % at 20 µM | hit rate 1.3% among 330,000 | AID 463212;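 active = growth inhibition of the mutant yeast at or above 50%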;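 also: temperature-sensitive mutant grown at 25 °C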
tim10-1 inh – tim10-1 yeast growth inhibition | S. cerevisiae tim10-1 ts strain growth, BacTiter-Glo, 24 h | inhibition, % at 20 µM | hit rate 2.2% among 330,000;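 active = inhibition of at least 40%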;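 also: mutant grown at 25 °C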
SUMO Mot1 rescue – SUMOylation pathway inhibition by Mot1-301 growth rescue | S. cerevisiae Mot1-301 growth rescue, ATP luminescence, 38.5C; percent above DMSO median, 100 means doubled | growth rescue, % at 18.8 µM | hit rate 1% among 320,000;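 active = every valid replicate shows activation above 250% relative to neutral control wells; inactive = the rest, any valid replicate at or below 250%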
TIM10 inh – growth inhibitors of TIM10 yeast strain. hit rate 1.4% among 330,000. AID 463195. S. cerevisiae TIM10 strain growth, BacTiter-Glo luminescence, 24 h. inhibition, % at 10 µM;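 active = inhibition of 40% or more at the single tested concentration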;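 also: wild-type TIM10 isogenic control strain grown at permissive 25 °C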
Yeast Mot1 SUMO – inhibits SUMO pathway, affecting Mot1-301 yeast growth | shares compounds with SUMO Mot1 rescue | S. cerevisiae Mot1-301 galactose growth, ATP luminescence, 24 h; -100 = growth of slx-deleted rescue strain | growth activity, percent, % at 42 µM | AID 493004 | 2,300 tested, under 10 active;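 active = Signal drops as the depositor expects, and the fitted half-maximal dose is no more than ten times the top valid tested dose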;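 also: more negative values mean stronger growth rescue toward the control strain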
Of the large screens only hits and unclear results are named; the others gave an inactive call (follow-up assays come after a bar, where shown); ! = not confirmed by another sample.

CC(OC(=O)c1cnccn1)C(=O)c1ccccc1 (centres undefined)	SUMO Mot1 rescue 433 | Yeast Mot1 SUMO inactive
Cc1ccc(C(C)(O)CS(=O)(=O)Cc2ccccc2Cl)cc1 (centres undefined)	none
Nc1ccc(Oc2ccccc2-c2ccccc2)cc1	SUMO Mot1 rescue 446 | Yeast Mot1 SUMO inactive
Cc1cc(C)c(S(=O)(=O)c2ccccc2)c(OC(=O)c2c(Cl)cccc2Cl)n1	none (no result: SUMO Mot1 rescue)
O=C(NCc1ccco1)c1ccc(Br)c(S(=O)(=O)N2CCCCC2)c1	SUMO Mot1 rescue 584 | Yeast Mot1 SUMO inactive
Nc1ccc2ccccc2c1N=Nc1ccccc1	none (no result: tim23-1 inh, tim10-1 inh, SUMO Mot1 rescue, TIM10 inh)
COc1ccc(-c2nnc(SCC(=O)N3CCCCC3)o2)cc1	SUMO Mot1 rescue 542 | Yeast Mot1 SUMO inactive
CCc1ccc(-c2nc(SCC(=O)N3CCOCC3)n[nH]2)cc1	SUMO Mot1 rescue 527 | Yeast Mot1 SUMO inactive
Cc1cccn2c(=O)c3cc(C(=O)NCc4cccnc4)c(=N)n(C(C)C)c3nc12	SUMO Mot1 rescue 759 | Yeast Mot1 SUMO inactive
COc1cc(NC(=O)CN2CCN(CC(=O)Nc3ccccc3OC)CC2)cc(OC)c1	SUMO Mot1 rescue 518 | Yeast Mot1 SUMO inactive
CN1CCN(C(=O)CCCN2C(=O)/C(=C/c3cccc(Br)c3)SC2=S)CC1	none (no result: SUMO Mot1 rescue)
COC(=O)C1=C(C)NC(C)=C([N+](=O)[O-])C1c1ccccc1C(F)(F)F (centres undefined)	SUMO Mot1 rescue 497! | Yeast Mot1 SUMO inactive
O=C(CSc1nnnn1C1CC2CCC1C2)Nc1ccnc2ccccc12 (centres undefined)	SUMO Mot1 rescue 775 | Yeast Mot1 SUMO inactive
Cc1cccc(N=C2C(=O)Nc3c(Cl)cccc32)c1	SUMO Mot1 rescue 562 | Yeast Mot1 SUMO inactive
O=C(Nc1ccc(Cl)c(S(=O)(=O)N2CCOCC2)c1)[C@@H]1CCCN1C(=O)c1cccs1	none
COc1nc(-c2ccccc2)ccc1-c1noc(-c2ccccc2)n1	SUMO Mot1 rescue 558 | Yeast Mot1 SUMO inactive
COCC1CCN(C(=O)c2ccc3oc(Cc4ccc(Cl)cc4)nc3c2)C1 (centres undefined)	none
O=C(COC(=O)CSc1ccc([N+](=O)[O-])cc1)NC1CCCCCCC1	SUMO Mot1 rescue 461 (no result: PfHsp90 yeast 2) | Yeast Mot1 SUMO inactive
CCC(=O)Nc1ccc(C(=O)NCCCn2ccnc2)cc1	none
COc1ccc(CNC(=O)CCC(=O)Nc2nnc(C(F)(F)F)s2)cc1	none
CCOc1ccc(-c2nnc(SCC(=O)N3CCCC3)o2)cc1	SUMO Mot1 rescue 713 | Yeast Mot1 SUMO inactive
COc1ccc(C(=O)O/N=C(\N)c2ccncc2)cc1OC	none
O=C1C2CC=C(Cl)CC2C(=O)N1c1ncn[nH]1 (centres undefined)	SUMO Mot1 rescue 570 | Yeast Mot1 SUMO inactive
O=C1CC(c2ccccc2)c2ccc(O)cc2O1 (centres undefined)	SUMO Mot1 rescue active (no result: PfHsp90 yeast 2) | Yeast Mot1 SUMO inactive
Cc1cnc(C(=O)OCC(=O)Nc2ccc3c(c2)OCCO3)cn1	none
CC(=O)Nc1ccc(CN2CCCC(CO)(Cc3cccc(Cl)c3)C2)cc1 (centres undefined)	SUMO Mot1 rescue active | Yeast Mot1 SUMO inactive
O=C(COC(=O)Cc1ccsc1)NC1CCCCCC1	SUMO Mot1 rescue 609 | Yeast Mot1 SUMO inactive
O=C(NN=C1CCCC1)c1[nH]c2ccc(Br)cc2c1-c1ccccc1	none (no result: PfHsp90 yeast 2)
CCCc1ccccc1OCCNC(C)=O	SUMO Mot1 rescue active | Yeast Mot1 SUMO inactive
O=S(=O)(c1c(F)cccc1F)N(CCc1ccc(F)cc1)C[C@@H](O)COCc1ccccc1	PfHsp90 yeast 2 120 (no result: tim23-1 inh, tim10-1 inh, SUMO Mot1 rescue, TIM10 inh)
S=c1[nH]nc(-c2ccccc2)n1/N=C/C=C/c1ccco1	none
OCCN1CN=C(Nc2nc3ccccc3o2)NC1	SUMO Mot1 rescue active | Yeast Mot1 SUMO inactive
Cc1cccc2c1cnn2C(=O)Nc1ccccc1Cl	none
O=C(Nc1cccc(S(=O)(=O)N2CCCCC2)c1)C1=NN(c2ccccc2)C(=O)CC1	none
C/C(=N\NC(=O)c1cccc(Br)c1)c1cccnc1	none
CCOC(=O)C1=C(C)NC(=O)CC1c1cc2c(cc1[N+](=O)[O-])OCO2 (centres undefined)	SUMO Mot1 rescue 937 | Yeast Mot1 SUMO inactive
COc1cccc(/C=N/NC(=S)NC2CC3CC2C2C=CCC32)c1O (centres undefined)	none
CCOc1ccc(C(=O)NCC2OCCc3ccccc32)cc1 (centres undefined)	SUMO Mot1 rescue 748 | Yeast Mot1 SUMO inactive
CCN1C[C@@H]2[C@@H]3C(=O)N(C)C(=O)[C@@H]3[C@](Cc3ccccc3)(C1=O)N2C(=O)c1ccc(F)cc1	none (no result: tim23-1 inh, tim10-1 inh, SUMO Mot1 rescue, TIM10 inh)
O=C1c2cccc3c2[C@H](CCC3)CN1[C@@H]1CN2CCC1CC2	none (no result: PfHsp90 yeast 2)
Oc1c(Cl)cc(Cl)cc1/C=N/c1nc(-c2ccc(Cl)cc2)cs1	SUMO Mot1 rescue 719 | Yeast Mot1 SUMO inactive
Cc1cc(C(=O)OCC(=O)Nc2c(Cl)cccc2Cl)c(C)o1	none
C#CCOCCOCCOCCNc1nc(N2CCN(C(=O)Cn3cc(CC(C)O)nn3)CC2)nc(N2CCN(C(=O)[C@H](C)n3cc(CCC(=O)O)nn3)CC2)n1 (some centres undefined)	none (no result: tim23-1 inh, tim10-1 inh, SUMO Mot1 rescue, TIM10 inh)
CCOC(=O)NNC(=O)CCn1c2c(c3ccccc31)CCCC2	SUMO Mot1 rescue 960 | Yeast Mot1 SUMO inactive
Cn1c(=O)[nH]c(=O)c2c1nc(Sc1ccccc1)n2CCc1ccccc1	SUMO Mot1 rescue 614 | Yeast Mot1 SUMO inactive
CCOc1ccc(C2C(C(=O)c3ccco3)=C(O)C(=O)N2CCCn2ccnc2)cc1OC (centres undefined)	none
O=C(NC1CCN(Cc2ccccc2)CC1)c1cn(-c2ccccc2)nc1-c1cccnc1	none
CCOC(=O)c1nn(-c2ccccc2Cl)c(=O)cc1OCC(=O)Nc1cccc(OC)c1	none
COc1ccc(N2CC(C(=O)N3CCc4ccccc43)CC2=O)cc1 (centres undefined)	SUMO Mot1 rescue 450 | Yeast Mot1 SUMO inactive
C=C1CCN([C@H](C(=O)O)C(C)C)S(=O)(=O)c2ccccc21	none (no result: PfHsp90 yeast 2)
Cc1nc(-c2ccc(Cl)cc2)sc1C1(C)CC(c2c(Cl)cccc2Cl)=NO1 (centres undefined)	SUMO Mot1 rescue 421 | Yeast Mot1 SUMO inactive
CN(CC(=O)Nc1ccccc1Br)C(=O)c1cccnc1Nc1cccc(C(F)(F)F)c1	none
Cc1cnc(C(=O)OCC(=O)Nc2ccc(C)c(S(=O)(=O)N(C)C)c2)cn1	SUMO Mot1 rescue 669 | Yeast Mot1 SUMO inactive
O=C(C1CCN(S(=O)(=O)c2cccc3cccnc23)CC1)N1CCCC1	none
Cc1ccc(NC(=O)C(CC(C)C)NC(=O)C2CCC(C)CC2)nc1 (centres undefined)	SUMO Mot1 rescue 634 (no result: PfHsp90 yeast 2) | Yeast Mot1 SUMO inactive
O=C(c1ccco1)N1CCN(C(=O)C2Cc3ccccc3CN2S(=O)(=O)c2ccc(F)cc2)CC1 (centres undefined)	SUMO Mot1 rescue 901 | Yeast Mot1 SUMO inactive
Cc1cc(NC(=O)COC(=O)c2oc3c(ccc4ccccc43)c2C)no1	none
O=C(NCc1ccco1)C1CC(=O)N(c2ccc(Cl)cc2)C1 (centres undefined)	SUMO Mot1 rescue 648 | Yeast Mot1 SUMO inactive
COc1cc(OC)cc(C(=O)NNC(=O)c2cc(S(=O)(=O)N3CCOCC3)ccc2F)c1	none
